Hits are enriched below; roughly 8% of the tested compounds scored in any of these assays.
KB-V1 MDR tox: KB-V1 MDR subline cytotoxicity | KB-V1 MDR cells viability, CellTiter-Glo, 72 h | hit rate 3.4% among 400,000 | AID 1347076 | Potency, µM (highest dose often 46.1 µM), hits mostly cytotoxic; also: % is scaled to controls: 0 for no effect and ±100 for the full control effect; nearly all actives have a fitted effect of over 60% in size
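KB-V1, DMEM (no phenol red) + 10% FBS; cpd pin-transferred, titration series; 72 h, 37 degrees C; CellTiter-Glo, luminescence. Data normalized, curve-fit.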
HT1080-NT tox: kills 2HG-producing HT-1080-NT fibrosarcoma cells; HT-1080-NT fibrosarcoma viability, CellTiter-Glo ATP luminescence, 48 h; Potency, µM (top dose mostly 46.1 µM), inactives show at the top dose activity, negative = less viability, usual class: cytotoxic; hit rate 1.6% among 360,000;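 also: NT is the 2HG producing partner of a matched IDH1 knockdown line; 0% = DMSO-treated cells and -100% = media-only wells without cells; nearly all actives have a fitted effect of over 55% in size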
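Compounds were tested in concentration-response format on HT-1080-NT cells for 48 hours at 37 degrees C. Cell viability came from CellTiter-Glo luminescence; curves were classified by r2, response magnitude and activity.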
MCF10A rereplic: DNA re-replication induction in MCF 10a cells. MCF 10A DNA re-replication, Hoechst nuclear intensity, 48 h. Potency, µM (titrated, usually from 46.1 µM), for inactives: top-dose activity, positive = re-replication, actives largely listed as activators. hit rate 2.9% among 350,000. AID 624296; also: % of control where 0% means no effect; nearly all actives have a fitted effect of over 50% in size
SW480 rerep: DNA re-replication induction in SW480 cells. SW480 DNA re-replication, Hoechst DNA content imaging, 48 h. Potency, µM (highest dose often 46.1 µM), for the others: at the highest dose re-replication activation, most hits filed as activators. hit rate 1.8% among 340,000. AID 624297; also: % of control where 0% means no effect; nearly all actives have a fitted effect of over 55% in size
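Cells (250 per well) received 23 nL compound or DMSO by pin tool and were kept 48 hr at 37 C, 5% CO2. Nuclei were then stained with Hoechst for 40 min and scanned for DNA content.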
KB-3-1 cytotox: kills parental KB-3-1 adenocarcinoma cells. KB-3-1 viability, CellTiter-Glo ATP luminescence, 72 h. Potency, µM (titrated, usually from 46.1 µM), actives largely listed as cytotoxic. hit rate 1.4% among 400,000; also: % is scaled to controls: 0 for no effect and ±100 for the full control effect; nearly all actives have a fitted effect of over 60% in size
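KB-3-1 parental drug-naive adenocarcinoma cells in DMEM/10% FBS, incubated 72 h at 37 C with pin-transferred compounds across a concentration series. Viability by CellTiter-Glo luminescence; concentration-response curves fitted after normalization.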
HT1080 IDH1KD tx: kills HT-1080 cells with IDH1 knockdown. HT-1080 IDH1 knockdown viability, ATP luminescence, 48 h. Potency, µM (titrated, usually from 46.1 µM), for the others: at the highest dose activity, negative = toxicity, actives largely listed as cytotoxic. hit rate 2% among 360,000. AID 686971;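 also: 0% = DMSO wells and -100% = cell-free medium wells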
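IDH1KD HT-1080 cells, 750/well, RPMI + 5% FBS; compound pinned after 2 h settling; 48 h, 37 °C; CellTiter-Glo luminescence; % activity normalised to DMSO and no-cell wells; curves fitted, classed by r2 and efficacy.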
Starred values were filed as active, the others as inactive; i = inactive; ? = inconclusive; / = not tested or not shown; ! = repeats disagree; [ ] = dose if it differs, or a comment. Calls follow the shape of the dose curve; as a rule, active = well fitted curve in the direction sought with a large enough effect; inconclusive = small, poorly fitted or top-dose-only effect, or another doubt; inactive = no such curve, though single readings can be large; an effect the other way counts as inactive or inconclusive. Potency is read from the fitted curve at half-maximal effect.

SMILES	KB-V1 MDR tox	HT1080-NT tox	MCF10A rereplic	SW480 rerep	KB-3-1 cytotox	HT1080 IDH1KD tx
CCc1cccc(C)c1NC(=O)CCn1nc(C)c2c(C)n(-c3ccccc3)nc2c1=O	i	/	/	/	i	/
O=C(C[n+]1cc(-c2ccccc2)n2c1CCC2)Nc1nc(-c2ccccc2)cs1	i	0.1%	-5.8%	-5.3%	16.4µM*	-10.2%
COc1cccc(NC(=O)Nc2ccc(C(C)(C)C)cc2)c1	i	16.4µM*	?	?	?	?
Cc1cccc2c3c([nH]c12)C(=O)CC(C)(C)S3	i	-23.1%	3.7%	1.2%	i	-21.6%
CC(C)n1c(C(=O)OCC(=O)NCc2ccc3c(c2)OCO3)cc2sccc21	i	?	14.6µM*	7.6%	i	-0.4%[9.24 µM]
CC1CCN(c2nc(Cl)nc(Nc3ccc([N+](=O)[O-])cc3)n2)CC1	i	0.0%	5.17µM*	-3.2%	i	3.9%
CCN(CC)C(=S)Nc1ccc(Cl)c(Cl)c1	23.1µM*	4.2%	23.7%	-31.5%	?	10.5%
Cc1ccccc1NC(=O)c1sc2nc3c(c(-c4ccco4)c2c1N)CCCC3	i	-13.6%	?	16.4µM*	i	-2.7%
CCC(COC(=O)Nc1cccc(C)c1C)NC(=O)OCC(C)C (centres undefined)	9.2µM*	-4.5%	-2.8%	-2.2%	i	-14.8%
C=CCCc1ccc(C#N)c(SCc2c(C(=O)OCC)c3cc(OC(C)=O)c(Br)cc3n2C)n1	2.59µM*	?	19.5%	?	?	-13.0%
COc1ccc(Nc2ccc(S(=O)(=O)N3CCCCCC3)cc2[N+](=O)[O-])cc1	2.91µM*	-13.8%	-5.1%	-145.5%	?	-16.1%
CCOC(=O)c1c(NC(=O)COc2ccccc2C#N)sc2c1CC(C)(C)NC2(C)C	?	-1.6%	?	18.4µM*	?	-12.2%
CCC(C)(C)n1nnnc1C(C(C)C)N(Cc1ccco1)Cc1cc2cc3c(cc2[nH]c1=O)OCO3 (centres undefined)	14.6µM*	-2.2%	?	?	?	-27.8%
CN(C)c1ccc(C=O)c(Cl)c1	i	/	/	/	i	/
CC1=CC(C)(C)Nc2ccc(C)cc21	i	3.7%	-3.0%	-4.2%	i	-2.5%
Cc1ccc(CN2CCC(c3nc4ccc(Cl)cc4[nH]3)CC2)cc1	?	?	10.1%	2.0%	i	-19.2%[9.24 µM]
Cc1c(Cl)cccc1NS(=O)(=O)c1ccc2[nH]cc(C(=O)NC3CCCC3)c(=O)c2c1	i	/	/	/	i	/
CCc1ccc(NCc2cc3cc4c(cc3n(CC(=O)Nc3ccccc3OC)c2=O)OCCO4)cc1	i	/	/	/	i	/
COc1ccc(C(=O)NC(=S)N2CC(C)OC(C)C2)cc1 (centres undefined)	i	4.8%	-0.7%	-1.6%	i	23.2%
O=C(NCc1ccc(F)cc1)c1cnc(N2CCOCC2)c2ccccc12	i	/	/	/	i	/
COc1cc2c(cc1NS(=O)(=O)c1cccc(C#N)c1)n(C)c(=O)n2C	i	/	/	/	?	/
CCOC(=O)C1CCN(S(=O)(=O)c2ccc(N3CCCCS3(=O)=O)cc2)CC1	i	/	/	/	i	/
O=C(CNC(=O)c1cccc(F)c1)N/N=C/c1cc(Br)ccc1OC(=O)/C=C/c1ccco1	i	?	10.0%	5.17µM*	?	?
CCOc1ccc(OC(=O)c2c(-c3ccccc3Cl)noc2C)cc1	i	/	/	/	i	/
Cc1ccc(CNC(=O)c2cc3c(=O)n(Cc4cccnc4)ccc3nc2C)cc1	i	/	/	/	?	/
CCC(=O)NC(NC(=S)Nc1cccc2cccnc12)C(Cl)(Cl)Cl (centres undefined)	i	-1.2%	-0.5%	3.6%	i	-1.1%
Cc1cc(Cl)ccc1Oc1ccccc1C(=O)CC#N	i	-3.1%	23.1µM*	5.5%	i	-1.3%

Screening data deposited in PubChem by National Center for Advancing Translational Sciences (NCATS).
